Source: PubChem BioAssay (NCATS)
Several values for one entry are separate records, joined by “and”; a condition that tells them apart may be missing. Identical values can stand only once. Inconclusive results are not listed. Activity calls are given as the source filed them. Unless noted, calls follow the shape of the dose curve; as a rule, active = well fitted curve in the direction sought with a large enough effect; inconclusive = small, poorly fitted or top-dose-only effect, or another doubt; inactive = no such curve, though single readings can be large; an effect the other way counts as inactive or inconclusive.

What was measured:
[1] = Cell Viability - MRC5 (AID 434; calls by dose curve;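 also: potency is read from the fitted curve at half-maximal effect; cells exposed to compound for 40 hours at 37 °C; potency reflects cytotoxicity seen as loss of intracellular ATP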); details: MRC5 lung fibroblast viability, qHTS
Method in brief: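 Decrease in intracellular ATP, quantified by luciferase light output, reflects compound toxicity toward MRC5 cells exposed for 40 hr in complete culture medium. Concentration-response curves, scaled between DMSO and 100 uM tamoxifen, gave AC50 values.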

[2] = target: Mitogen-activated protein kinase 10 (Mus musculus) (UniProt Q61831); assay: JNK3 AlphaScreen Assay (AID 530; active = well fitted curve in either direction with a large enough effect, not every such curve was filed as active;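 also: kinase came from lysate of stimulated human HepG2 cells; signal reports phosphorylation of biotinylated GST-cJun 1-79 at Ser73 with 10 µM ATP; % is scaled to controls: 0 for no effect and ±100 for the full control effect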); details: JNK3 lysate, c-Jun phosphorylation; series mostly up to 57.1 µM
Method in brief: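 Biotinylated GST-cJun(1-79) served as substrate for JNK3 in HepG2 lysates stimulated with IL-1beta and TNF-alpha. ATP was 10 uM final, pH 7.6. Ser73 phosphorylation was quantified by AlphaScreen (680 nm excitation).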

[3] = Cell Viability - Mesenchymal (AID 546); details: mesenchymal cells viability, qHTS; series mostly up to 91.7 µM;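 also: cells exposed to compound for 40 hours before reading; 0% = DMSO only and -100% = 100 µM tamoxifen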
Method in brief: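 In this qHTS cytotoxicity format, glomerulus-derived human mesenchymal kidney cells received compound for 40 hr, then luciferase-based ATP quantitation. Concentration-response data were fitted with the Hill equation.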

[4] = Cellular Toxicity (caspase-3) HUV-EC-C (AID 656); details: HUV-EC-C cells, caspase-3 activation (apoptosis), vehicle = 0, 100 µM tamoxifen = 100%; series mostly up to 92.2 µM;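 also: 0% = DMSO basal and 100% = 100 µM tamoxifen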
Method in brief: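 Luminescent Caspase-Glo 3/7 readout after 16 h, 37 °C compound exposure of HUV-EC-C endothelial cells, 1000 per well, complete medium. AC50 derived by Hill fitting, with DMSO as baseline and 100 uM tamoxifen as full activation.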

[5] = Cellular Toxicity (caspase-3) SK-N-SH (AID 661); details: SK-N-SH caspase-3 activation, qHTS; series mostly up to 91.7 µM;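 also: cells exposed to compound for 16 hours; 0% = DMSO basal and 100% = 10 µM staurosporine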
Method in brief: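 Luminescent Caspase-Glo 3/7 read-out after 16 hr compound exposure of SK-N-SH neuroblastoma cells at 37 °C. Signal increase normalized to DMSO (basal) and 10 uM staurosporine (100%); AC50 from Hill equation fits of qHTS concentration-response data.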

[6] = Cellular Toxicity (caspase-3) H-4-II-E (AID 663); details: H-4-II-E rat hepatoma; Potency: caspase-3 activation; series mostly up to 92.2 µM;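 also: cells exposed to compound for 16 hr before readout; 0% = DMSO basal and 100% = 100 µM tamoxifen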
Method in brief: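 Caspase 3/7 activation measured in H-4-II-E cells in complete culture medium after 16 hr treatment at 37 °C, using luciferase-coupled substrate readout; AC50 values come from Hill-equation fits of normalized concentration-response data.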

[7] = MultiTox-Fluor Cytotoxicity Assay - LYMP1-002 - Dead Cells (AID 960); details: LYMP1-002 lymphoblastoid cells, dead-cell protease fluorescence; series mostly up to 46.1 µM;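 also: 0% = DMSO and 100% = tetraoctylammonium bromide; nearly all actives have a fitted effect of over 60% in size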
Method in brief: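 Readout: fluorescence at 485/520 from cell-impermeant bis-AAF-R110 cleaved by proteases leaking from damaged cells. LYMP1-002 lymphoblastoid line, 16 hr compound treatment at 37 C, concentration-response in qHTS format; Hill-equation AC50 values.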

[8] = MultiTox-Fluor Cytotoxicity Assay - LYMP1-003 - Live Cells (AID 962); details: LYMP1-003 lymphoblastoid cells, MultiTox-Fluor live-cell protease fluorescence; series mostly up to 92.2 µM;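 also: cells exposed to compound for 16 hours at 37 °C; 0% = DMSO only and full loss = 92 µM tetraoctylammonium bromide; cytotoxic hits lower the live-cell protease signal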
Method in brief: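 Readout: live-cell fluorescence (Ex/Em=405/510) from GF-AFC cleavage after 60 min MultiTox-Fluor reagent at room temperature. Lymphoblastoid LYMP1-003 cells, 16 hr compound treatment, 37 C. Concentration-response fitted to standard Hill equation for AC50.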

[9] = Cell Viability - LYMP2-005 (AID 967); details: LYMP2-005 lymphoblastoid cell viability; series mostly up to 92.2 µM;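 also: plate controls were DMSO only for no effect and 92 µM tetraoctylammonium bromide control for full effect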
Method in brief: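 LYMP2-005 human lymphoblastoid cells (2500/well) were treated with compounds for 24 h at 37 C. Intracellular ATP was then measured by CellTiter-Glo luminescence after 30 min at room temperature. AC50 values came from Hill-equation fits of qHTS concentration-response data.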

[10] = Cell Viability - LYMP2-021 (AID 974); details: LYMP2-021 lymphoblastoid cells viability; series mostly up to 92.2 µM;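 also: compound exposure lasts 24 hours at 37 °C; % is scaled to controls: 0 for no effect and ±100 for the full control effect; nearly all actives have a fitted effect of over 55% in size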
Method in brief: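 ATP luminescence (CellTiter-Glo, 30 min RT) after 24 h compound exposure at 37 C; 2500 human lymphoblastoid cells/well, 5 h settle beforehand. Cytotoxicity = concentration-dependent ATP drop, AC50 by Hill fit.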

[11] = Cell Viability - LYMP2-023 (AID 975); details: LYMP2-023 lymphoblastoid cell viability; series mostly up to 92.2 µM;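 also: cellular ATP measured by luciferase luminescence as viability proxy; plate controls were DMSO only for no effect and 92 µM tetraoctylammonium bromide control for full effect; nearly all actives have a fitted effect of over 55% in size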
Method in brief: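 CellTiter-Glo luminescence after 30 min at room temperature; decrease in intracellular ATP reflects toxicity. Cells: human lymphoblastoid line, 2500/well, 24 hr compound exposure at 37 C. AC50 fitted to standard Hill equation from concentration-response.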

[12] = Cell Viability - LYMP2-006 (AID 978); details: LYMP2-006 lymphoblastoid cell viability, qHTS; series mostly up to 92.2 µM; also: % is scaled to controls: 0 for no effect and ±100 for the full control effect; nearly all actives have a fitted effect of over 60% in size
Method in brief: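 Potency values are Hill-fit AC50s for decreases in intracellular ATP (CellTiter-Glo luminescence). LYMP2-006 lymphoblastoid cells, 2500 per well, were exposed to compound in complete culture medium for 24 hr at 37 C.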

[13] = Cell Viability - LYMP2-007 (AID 979); details: LYMP2-007 lymphoblastoid cell viability; series mostly up to 92.2 µM;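 also: cells exposed to compound for 24 h before reading; 0% = DMSO only and the negative end = 92 µM tetraoctylammonium bromide; nearly all actives have a fitted effect of over 60% in size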
Method in brief: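 qHTS cytotoxicity: 2500 cells/well, 5 hr 37 C settle, compound 24 hr 37 C, CellTiter-Glo 30 min RT, luminescence. Decrease in ATP = toxicity. AC50 by standard Hill equation; tetraoctylammonium bromide positive control.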

[14] = target: Retinoic acid receptor RXR-alpha (Homo sapiens) (UniProt P19793); assay: qHTS assay for small molecule agonists of retinoid X receptor alpha signaling (AID 588544; calls by dose curve;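 also: 0% = DMSO basal wells and 100% = reference agonist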); details: HEK293T RXRa-UAS-bla, beta-lactamase reporter, 18 h; series mostly up to 76.7 µM
[15] = target: Thyroid hormone receptor beta (Homo sapiens) (UniProt P10828); assay: qHTS assay for small molecule antagonists of thyroid hormone receptor beta signaling (AID 588547; active = well fitted inhibition curve with a large enough effect in the signal ratio, with a control signal flat, not every such curve was filed as active; the % refers to the signal ratio;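 also: cells stimulated with 0.4 nM T3 agonist during compound exposure; % is scaled to controls: 0 for no effect and ±100 for the full control effect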); details: TR-UAS-bla HEK293, beta-lactamase ratio, antagonist mode, 18 h
Method in brief: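 TR-UAS-bla GripTite HEK293 cells in 2% charcoal/dextran FBS medium were preincubated 4 h at 37 C, given compound (0.59 nM to 92 uM) plus 0.4 nM T3 (final) for 18 h, then CCF4 for 2 h at RT; Hill fit gave IC50.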

[16] = target: Nuclear receptor subfamily 1 group I member 2 (Rattus norvegicus) (UniProt Q9R1A7); assay: qHTS assay for small molecule activators of the rat pregnane X receptor (rPXR) signaling pathway (AID 651751; call rule not given here; also: 0% is about no effect); details: rPXR reporter cells, luciferase (One-Glo), 24 h
[17] = target: Vitamin D3 receptor (Homo sapiens) (UniProt P11473); assay: qHTS assay for small molecule antagonists of vitamin D receptor signaling (AID 588541; calls by dose curve;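 also: receptor activated by calcitriol during compound treatment; % is scaled to controls: 0 for no effect and ±100 for the full control effect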); details: HEK293T VDR-UAS-bla, beta-lactamase ratio, antagonist mode; series mostly up to 76.7 µM
Method in brief: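 VDR-UAS-bla HEK293T cells (2000/well, 2% charcoal-stripped FBS) were treated with titrated compounds plus 1-alpha,25-dihydroxyvitamin D3 (50 nM or 3 nM final) for 16 h at 37 C. CCF4 beta-lactamase fluorescence was read; Hill fits gave IC50.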

[18] = target: Thyroid hormone receptor beta (Homo sapiens) (UniProt P10828); assay: qHTS assay for small molecule agonists of thyroid hormone receptor beta signaling (AID 588545; calls by dose curve); details: TR-UAS-bla GripTite HEK 293, beta-lactamase ratio, agonist mode, 18 h; series mostly up to 76.7 µM
Method in brief: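 Agonist activity was read as beta-lactamase CCF4 fluorescence (405 ex, 460/530 em), scaled between DMSO (0%) and 10 nM T3 (100%), then Hill-fitted for EC50 and efficacy. HEK 293 TR-UAS-bla cells in 2% charcoal/dextran FBS medium were exposed 18 h at 37 C.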

[19] = qHTS assay for small molecule activators of the human pregnane X receptor (PXR) signaling pathway (AID 720659; call rule not given here; also: 0% is about no effect); details: DPX-2 HepG2 CYP3A4-luciferase, 24 h; series mostly up to 92.3 µM
[20] = Cell Viability - HepG2 (AID 433; calls by dose curve;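 also: potency is read from the fitted curve at half-maximal effect; potency for ATP loss meaning cytotoxicity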); details: qHTS
Method in brief: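 Cytotoxicity read as ATP loss (CellTiter-Glo luminescence) after 40 hr compound exposure of HepG2, 1500 cells/well, 37 °C. AC50 by Hill equation; 0% set by DMSO, 100% inhibition by 100 uM tamoxifen.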

Sequence of Thyroid hormone receptor beta (Homo sapiens) (P10828 whole entry, looked up): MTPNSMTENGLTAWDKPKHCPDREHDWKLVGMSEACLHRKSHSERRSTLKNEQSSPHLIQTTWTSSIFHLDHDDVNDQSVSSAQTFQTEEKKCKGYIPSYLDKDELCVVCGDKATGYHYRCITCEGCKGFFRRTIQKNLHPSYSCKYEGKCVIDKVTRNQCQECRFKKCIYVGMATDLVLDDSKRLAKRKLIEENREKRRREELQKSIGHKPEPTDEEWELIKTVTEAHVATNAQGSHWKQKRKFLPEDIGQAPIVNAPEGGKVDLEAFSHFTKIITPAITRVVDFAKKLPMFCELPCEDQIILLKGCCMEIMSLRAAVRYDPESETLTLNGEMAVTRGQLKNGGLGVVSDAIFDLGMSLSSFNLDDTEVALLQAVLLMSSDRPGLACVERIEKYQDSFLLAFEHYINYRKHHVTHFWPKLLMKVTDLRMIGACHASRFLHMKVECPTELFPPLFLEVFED
Sequence of Vitamin D3 receptor (Homo sapiens) (P11473 whole entry, looked up): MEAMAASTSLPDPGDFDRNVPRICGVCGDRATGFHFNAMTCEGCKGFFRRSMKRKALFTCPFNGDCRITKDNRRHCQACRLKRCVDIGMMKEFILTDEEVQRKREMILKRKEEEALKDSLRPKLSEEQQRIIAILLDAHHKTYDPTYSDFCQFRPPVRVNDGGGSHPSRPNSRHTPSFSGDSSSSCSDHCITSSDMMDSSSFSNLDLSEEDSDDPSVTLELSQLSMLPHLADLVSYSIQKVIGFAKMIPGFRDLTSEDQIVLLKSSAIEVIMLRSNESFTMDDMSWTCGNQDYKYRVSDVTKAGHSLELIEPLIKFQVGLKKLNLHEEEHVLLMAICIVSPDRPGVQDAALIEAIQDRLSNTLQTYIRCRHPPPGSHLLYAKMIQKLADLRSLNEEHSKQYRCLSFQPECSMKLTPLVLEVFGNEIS
Sequence of Nuclear receptor subfamily 1 group I member 2 (Rattus norvegicus) (Q9R1A7 whole entry, looked up): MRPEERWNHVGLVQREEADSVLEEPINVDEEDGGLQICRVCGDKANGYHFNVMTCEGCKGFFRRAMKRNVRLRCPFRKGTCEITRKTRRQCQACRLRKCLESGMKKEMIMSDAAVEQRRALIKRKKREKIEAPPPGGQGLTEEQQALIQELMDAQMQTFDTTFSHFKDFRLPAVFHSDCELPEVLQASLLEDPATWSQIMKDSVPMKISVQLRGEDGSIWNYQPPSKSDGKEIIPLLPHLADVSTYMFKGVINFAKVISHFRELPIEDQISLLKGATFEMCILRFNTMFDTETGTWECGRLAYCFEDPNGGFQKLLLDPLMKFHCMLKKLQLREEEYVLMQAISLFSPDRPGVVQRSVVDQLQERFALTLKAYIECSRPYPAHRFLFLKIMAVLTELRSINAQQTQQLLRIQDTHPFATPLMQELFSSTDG
Sequence of Retinoic acid receptor RXR-alpha (Homo sapiens) (P19793 whole entry, looked up): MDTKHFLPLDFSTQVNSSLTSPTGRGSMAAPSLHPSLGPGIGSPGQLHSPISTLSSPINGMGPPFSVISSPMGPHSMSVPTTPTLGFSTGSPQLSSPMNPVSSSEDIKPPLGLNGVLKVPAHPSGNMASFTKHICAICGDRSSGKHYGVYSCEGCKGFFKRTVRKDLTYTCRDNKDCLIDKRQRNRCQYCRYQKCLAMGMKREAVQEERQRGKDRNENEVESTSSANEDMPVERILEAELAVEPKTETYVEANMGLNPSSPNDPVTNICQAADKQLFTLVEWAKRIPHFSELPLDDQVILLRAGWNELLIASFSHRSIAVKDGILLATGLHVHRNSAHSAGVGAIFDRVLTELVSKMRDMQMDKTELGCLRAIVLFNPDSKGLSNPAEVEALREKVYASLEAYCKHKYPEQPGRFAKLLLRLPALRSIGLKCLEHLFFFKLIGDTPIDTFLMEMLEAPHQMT

CCOC(=O)C1OC1(C)c1ccccc1 (stereo not given)
inactive: Potency [1] > 92 µM | Potency [2] | Potency [3] | outcome [4] | Potency [5] | Potency [6] | Potency [7] | outcome [8] | Potency [9] | Potency [10] | Potency [11] | Potency [12] | Potency [13] | outcome [14] | activity change % (negative = inhibition) [15] 6.83% | max response [16] -3.02%

Nc1cc(Cl)cc(Cl)c1
inactive: Potency [1] > 92 µM | Potency [2] | Potency [3] | outcome [4] | Potency [5] | Potency [6] | Potency [7] | outcome [8] | Potency [9] | Potency [10] | Potency [11] | Potency [12] | Potency [13] | outcome [17] | outcome [14] | Potency [18] | max response [16] -0.532% | outcome [19]

CN(C)N=O
inactive: Potency [20] > 92 µM | Potency [2] | outcome [4] | Potency [5] | Potency [6] | Potency [7] | outcome [8] | Potency [10] | Potency [11] | Potency [12] | Potency [13] | outcome [17] | outcome [14] | Potency [18] | activity change % (negative = inhibition) [15] 11.5% | max response [16] 2.44% | outcome [19]

CCN(CC)CCO
inactive: Potency [1] > 92 µM | Potency [2] | Potency [3] | outcome [4] | Potency [5] | Potency [6] | Potency [7] | outcome [8] | Potency [9] | Potency [10] | Potency [12] | Potency [13] | outcome [14] | Potency [18] | activity change % (negative = inhibition) [15] -7.98% | max response [16] 0.466% | outcome [19]

CCCCCC[N+](=O)[O-]
inactive: Potency [1] > 92 µM | Potency [2] | outcome [4] | Potency [5] | Potency [6] | Potency [7] | Potency [9] | Potency [10] | Potency [11] | Potency [12] | Potency [13] | outcome [17] | outcome [14] | Potency [18] | activity change % (negative = inhibition) [15] -9.74% | max response [16] 1.74% | outcome [19]

ClCc1ccccc1
inactive: Potency [20] > 92 µM | Potency [2] | Potency [3] | outcome [4] | Potency [6] | Potency [7] | outcome [8] | Potency [9] | Potency [12] | Potency [13] | outcome [17] | outcome [14] | Potency [18] | activity change % (negative = inhibition) [15] 2.64% | max response [16] -2.08% | outcome [19]

CN(C)C(=O)Nc1ccc(Cl)cc1
inactive: Potency [20] > 92 µM | Potency [3] | outcome [4] | Potency [5] | Potency [6] | Potency [7] | Potency [9] | Potency [12] | Potency [13] | outcome [17] | outcome [14] | Potency [18] | activity change % (negative = inhibition) [15] -0.766% | max response [16] 6.29% and 10.4% | outcome [19]

[O-][Cl+2]([O-])O
inactive: Potency [20] > 92 µM | Potency [2] | Potency [3] | outcome [4] | Potency [6] | Potency [7] | Potency [9] | Potency [10] | Potency [12] | Potency [13] | outcome [17] | outcome [14] | max response [16] 2.81% | outcome [19]
